Results published in PubChem BioAssay (Tox21).
Results filed as inconclusive are left out. Entries that show only a call come without a potency. Activity calls are given as the source filed them. Calls follow the shape of the dose curve; as a rule, active = well fitted activation curve with a large enough effect in the signal ratio in the repeat runs, with a control signal flat (not every such curve was filed as active); inconclusive = weak or mixed curves; inactive = flat fitted curve, though single readings scatter; the % refers to the signal ratio.

Experiment: qHTS assay for small molecule activators of the heat shock response signaling pathway (AID 743210)
Conditions: HeLa HSE-bla reporter, beta-lactamase ratio, 5 h; series mostly up to 62.6 µM
From the text: U.S. Tox21 Program National Center for Advancing Translational Sciences [NCATS] NIH Chemical Genomics Center [NCGC] U.S. Environmental Protection Agency [EPA] National Institutes of Environmental Health Sciences [NIEHS] National Toxicology Program [NTP] U.S. Food and Drug Administration [FDA] Tox21 Assay Overview: Various chemicals, environmental and physiological stress conditions may lead to the activation of heat shock response/ unfolded protein response (HSR/UPR). There are three heat shock transcription factors (HSFs) (HSF-1, -2, and -4) mediating transcriptional regulation of the human HSR. To identify the compounds that activate HSR signaling, HSE-bla HeLa cell line (Invitrogen, Carlsbad, CA, USA) containing a beta-lactamase reporter gene under the control of the heat shock response elements was used to screen the Tox21 10K compound library.
Tox21 Assay Protocol Summary: The CellSensor HSE-bla HeLa cells (Invitrogen, Carlsbad, CA, USA) were dispensed at 1500 cells/6uL/well into 1536-well black wall/clear bottom plates using a Multidrop combi (Thermo Fisher Scientific, Waltham, MA) dispenser. After the assay plates were incubated at 37 C and 5% CO2 overnight, 23 nL of compounds dissolved in DMSO, positive controls or DMSO only was transferred to the assay plate by a Pintool station (Kalypsys, San Diego, CA). The plates were incubated at 37 C for 5 h. After 1 uL of LiveBLAzerTM B/G FRET substrate was added using a Flying Reagent Dispenser (Beckman Coulter, Indianapolis, IN, USA), the plates were incubated at room temperature for 2.5 h, and fluorescence intensity was measured by an Envision plate reader (PerkinElmer, Shelton, CT).

Row | SMILES | Potency
1 | BrC(Br)C(Br)Br | inactive
2 | CCCOC(=O)c1c(Cl)c(Cl)c(Cl)c(Cl)c1C(=O)OCCC | inactive
3 | CCOCCC(=O)OCC | inactive
4 | Cc1cc(CCC(=O)OCCOCCOCCOC(=O)CCc2cc(C)c(O)c(C(C)(C)C)c2)cc(C(C)(C)C)c1O | inactive
5 | C=CCOC(=O)COCCC(C)C | inactive
6 | Nc1ccn([C@H]2CS[C@@H](CO)O2)c(=O)n1 | inactive
7 | CC(C)C(O)C(C)(C)CO (stereo not given) | inactive
8 | Cc1c[nH]c2ccccc12 | inactive
9 | CCCCCC | inactive
10 | CC(C)c1ccc(C#N)cc1 | inactive
11 | O=S(=O)(Cl)c1c(Cl)cccc1Cl | inactive
12 | COc1cc(OC)c2ccc(=O)oc2c1 | inactive
13 | CC(C)(C)NCC(O)COc1cccc2c1C[C@H](O)[C@H](O)C2 (stereo not given in full) | inactive
14 | CC(C)(C)C1(CCc2ccc(Cl)cc2)CO1 (stereo not given) | inactive
15 | CC(CN(CCN(CC(C)OCCO)CC(C)OCCO)CC(C)OCCO)OCCO (stereo not given) | inactive
16 | Oc1cccc2[nH]ccc12 | inactive
17 | CC1C(C)(C)C2=C(C(=O)CCC2)C1(C)C (stereo not given) | inactive
18 | CCCCC(CC)COS(=O)(=O)O (stereo not given) | inactive
19 | NC(=O)CCCCC(N)=O | inactive
20 | CCCCCCCC/C=C/C(=O)O | inactive

Row | SMILES | Potency
21 | CSCC[C@H](NC(=O)[C@H](Cc1c[nH]c2ccccc12)NC(=O)CCNC(=O)OC(C)(C)C)C(=O)N[C@@H](CC(=O)O)C(=O)N[C@@H](Cc1ccccc1)C(N)=O | inactive
22 | Cc1cn([C@H]2C[C@H](F)[C@@H](CO)O2)c(=O)[nH]c1=O | inactive
23 | C=C(C)c1ccccc1 | inactive
24 | CC(=O)OCCC1CCCCC1 | inactive
25 | CCCCCCOC(=O)CCCCC | inactive
26 | Cc1ccc(NC(=O)N(C)C)cc1NC(=O)N(C)C | inactive
27 | CC(C)c1ccc(C(=O)N=C(N)N)cc1S(C)(=O)=O | inactive
28 | Cc1cccc2sc(N)nc12 | inactive
29 | CC1CCCC(=O)C1=O (stereo not given) | inactive
30 | C1=CCC2CC=CC2C1 (stereo not given) | inactive
31 | CC(C)(O)CCc1ccccc1 | inactive
32 | COc1ccc(N)c([N+](=O)[O-])c1 | inactive
33 | CC(=O)OC(C)C[N+](C)(C)C (stereo not given) | inactive
34 | CCc1ccc(C)cc1 | inactive
35 | C=CC(=O)NC(C)C | inactive
36 | O=C(O)CNC(=O)c1ccccc1I | inactive
37 | O=C1CC[C@@H](C(=O)O)N1 | inactive
38 | O=c1[nH][nH]c(=O)c2cc([N+](=O)[O-])ccc12 | inactive
39 | CCN(CC)CCOC(=O)C(c1ccccc1)c1ccccc1 | inactive
40 | CCNc1nc(N)nc(Cl)n1 | inactive
